Results from PubChem BioAssay (Tox21).
Unmarked numbers belong to inactive results. Records with an inconclusive call do not appear. Entries that show only a call come without a potency. Active and inactive are the calls of the source. Unless noted, calls come from the whole dose curve.

What was measured:
[1] = Nuclear factor erythroid 2-related factor 2/antioxidant responsive element (Nrf2/ARE) small molecule agonists: qHTS cell viability counter screen in human keratinocytes (AID 1919968; active = well fitted curve in the direction sought with a large enough effect in the repeat runs; an effect the other way counts as inactive or inconclusive; note: nearly all actives have a fitted effect of over 55% in size)
Outline: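 Stably transfected HaCaT (KeratinoSens), 1,500/well. Test agents in DMSO were applied for 23 h, 37 C/5% CO2. CellTiter-Fluor was incubated 1 h before the fluorescence read.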

[2] = Nuclear factor erythroid 2-related factor 2/antioxidant responsive element (Nrf2/ARE) small molecule agonists: luciferase reporter gene qHTS assay in human keratinocytes (AID 1919969); note: nearly all actives have a fitted effect of over 35% in size; note: potency is the fitted concentration of half-maximal effect
[3] = biological target: Gonadotropin-releasing hormone receptor (Homo sapiens) (UniProt P30968); assay: Human gonadotropin-releasing hormone receptor (GnRHR) small molecule agonists, calcium flux assay in GnRHR-HEK293 cells (AID 1920063); note: nearly all actives have a fitted effect of over 35% in size
Gonadotropin-releasing hormone receptor (Homo sapiens), sequence (P30968 whole entry, looked up): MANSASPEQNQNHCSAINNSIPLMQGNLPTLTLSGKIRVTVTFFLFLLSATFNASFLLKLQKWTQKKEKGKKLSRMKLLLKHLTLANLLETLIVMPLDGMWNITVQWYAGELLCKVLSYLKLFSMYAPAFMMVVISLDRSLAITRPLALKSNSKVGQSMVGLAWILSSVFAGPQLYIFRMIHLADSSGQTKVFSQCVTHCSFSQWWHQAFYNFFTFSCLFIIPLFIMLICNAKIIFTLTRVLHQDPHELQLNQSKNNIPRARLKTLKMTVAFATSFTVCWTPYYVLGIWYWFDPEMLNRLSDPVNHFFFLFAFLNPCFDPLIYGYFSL
Outline: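 Stable human GnRHR HEK293 line. 18 h plating, then calcium dye for 1 h at 37 C. Agonist-mode compound addition from DMSO stocks; fluorescence monitored 3 min.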

[4] = biological target: KiSS-1 receptor (Homo sapiens) (UniProt Q969F8); assay: Human kisspeptin (KISS1R) small molecule agonists, calcium flux assay in KISS1R-HEK293 cells (AID 1920064; active = well fitted curve in the direction sought with a large enough effect in the repeat runs; an effect the other way counts as inactive or inconclusive)
KiSS-1 receptor (Homo sapiens), sequence (Q969F8 whole entry, looked up): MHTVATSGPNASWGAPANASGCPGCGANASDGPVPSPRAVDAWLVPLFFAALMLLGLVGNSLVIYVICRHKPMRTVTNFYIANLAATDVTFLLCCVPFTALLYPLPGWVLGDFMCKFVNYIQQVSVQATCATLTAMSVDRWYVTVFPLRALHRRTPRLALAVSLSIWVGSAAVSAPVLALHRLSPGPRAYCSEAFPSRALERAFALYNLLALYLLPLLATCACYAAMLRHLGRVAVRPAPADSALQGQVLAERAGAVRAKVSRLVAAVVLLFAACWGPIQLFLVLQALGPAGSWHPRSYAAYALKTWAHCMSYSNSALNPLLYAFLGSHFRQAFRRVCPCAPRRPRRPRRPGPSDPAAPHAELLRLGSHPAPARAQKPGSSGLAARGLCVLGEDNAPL
Outline: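 After overnight (18 h) culture at 37 C/5% CO2, human KISS1R-HEK293 cells received calcium dye for 1 h, then test compound; emission at 540 nm (excitation 480 nm) was tracked for 3 min.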

[5] = G protein-coupled receptor (GPCR) small molecule agonists, calcium flux assay: HEK293 wild type cell line counter screen (AID 1920065)
Outline: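 Following 18 h incubation at 37 C/5% CO2, plates got calcium dye for 1 h; compounds, ATP or DMSO were then pinned in and fluorescence followed kinetically (480/540 nm).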

[6] = p53 small molecule agonists, cell-based qHTS assay with human liver microsomes: qHTS cell viability counter screen (AID 1963579); note: nearly all actives have a fitted effect of over 45% in size
Outline: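 Metabolically activated exposure: compounds, human liver microsomes and NADPH (0.5 mg/mL final apiece) were added to p53RE-bla cells seeded 5 h earlier, left 16 h at 37 C, and then assessed for viability by CellTiter-Glo luminescence.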

[7] = p53 small molecule agonists, cell-based qHTS assay with rat liver microsomes: qHTS cell viability counter screen (AID 1963580); note: nearly all actives have a fitted effect of over 45% in size
Outline: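 Cytotoxicity counter screen: intracellular ATP measured by CellTiter-Glo luminescence in the same wells as the beta-lactamase reporter read, on HCT-116 p53RE-bla cells exposed 16 h at 37 C to compounds with rat liver microsomes and NADPH, each 0.5 mg/mL final.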

[8] = p53 small molecule agonists, cell-based qHTS assay: qHTS cell viability counter screen (AID 1963581); note: nearly all actives have a fitted effect of over 45% in size
Outline: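 qHTS counter screen: 16 h compound exposure at 37 C of p53RE-bla HCT-116 cells (4,000 per well, seeded 5 h prior), cell viability by ATP luminescence.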

[9] = biological target: 5-hydroxytryptamine receptor 2A (Homo sapiens) (UniProt P28223); assay: 5-hydroxytryptamine receptor 2A (HTR2A) small molecule antagonists, cell-based qHTS assay (AID 1963586); note: nearly all actives have a fitted effect of over 45% in size
5-hydroxytryptamine receptor 2A (Homo sapiens), sequence (P28223 whole entry, looked up): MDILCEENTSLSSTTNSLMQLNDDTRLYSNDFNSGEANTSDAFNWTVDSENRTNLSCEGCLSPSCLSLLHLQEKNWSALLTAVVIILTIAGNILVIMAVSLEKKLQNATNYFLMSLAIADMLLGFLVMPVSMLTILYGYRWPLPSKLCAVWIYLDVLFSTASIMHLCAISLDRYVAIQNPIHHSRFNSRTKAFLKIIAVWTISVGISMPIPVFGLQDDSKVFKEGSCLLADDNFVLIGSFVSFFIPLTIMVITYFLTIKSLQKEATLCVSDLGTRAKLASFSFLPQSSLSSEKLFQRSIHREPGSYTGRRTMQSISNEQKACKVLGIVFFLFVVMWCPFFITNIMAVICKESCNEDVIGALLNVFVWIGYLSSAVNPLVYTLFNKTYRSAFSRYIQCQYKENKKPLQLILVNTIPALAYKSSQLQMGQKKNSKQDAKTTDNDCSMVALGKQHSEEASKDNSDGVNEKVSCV
Outline: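 CHO cells stably expressing human HTR2A were plated for 18 h at 37 C, then loaded with calcium dye for 1 h. Compounds were preincubated 5 min at room temperature before DOI (4 nM solution) was added. Kinetic fluorescence was read for 3 min.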

[10] = biological target: 5-hydroxytryptamine receptor 2A (Homo sapiens) (UniProt P28223); assay: 5-hydroxytryptamine receptor 2A (HTR2A) small molecule agonists, cell-based qHTS assay (AID 1963587); note: nearly all actives have a fitted effect of over 30% in size
Outline: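 CHO cells stably expressing human HTR2A, plated 18 h, loaded with calcium dye 1 h at 37 C. Agonist mode: compounds added and intracellular calcium fluorescence recorded kinetically for 2 min at 1 sec intervals.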

[11] = biological target: Muscarinic acetylcholine receptor M1 (Homo sapiens) (UniProt P11229); assay: Cholinergic receptor muscarinic 1 (CHRM1) small molecule antagonists, cell-based qHTS assay (AID 1963588); note: nearly all actives have a fitted effect of over 40% in size
Muscarinic acetylcholine receptor M1 (Homo sapiens), sequence (P11229 whole entry, looked up): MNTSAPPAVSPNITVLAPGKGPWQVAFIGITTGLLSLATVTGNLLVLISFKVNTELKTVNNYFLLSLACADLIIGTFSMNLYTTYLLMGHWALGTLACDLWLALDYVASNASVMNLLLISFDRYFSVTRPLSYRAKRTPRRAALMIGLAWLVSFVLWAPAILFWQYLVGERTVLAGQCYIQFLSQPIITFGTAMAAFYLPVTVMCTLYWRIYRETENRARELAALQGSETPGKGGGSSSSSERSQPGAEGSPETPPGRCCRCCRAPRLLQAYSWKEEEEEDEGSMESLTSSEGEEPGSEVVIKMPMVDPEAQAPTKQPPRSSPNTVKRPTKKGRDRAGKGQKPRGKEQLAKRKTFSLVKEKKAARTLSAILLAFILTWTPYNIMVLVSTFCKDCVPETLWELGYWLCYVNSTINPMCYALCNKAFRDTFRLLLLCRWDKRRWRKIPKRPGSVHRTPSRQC
Outline: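 Compounds were tested at 15 concentrations in three independent runs. Dye-loaded CHRM1-CHO cells were exposed 5 min at room temperature before stimulation by acetylcholine added at 50nM. Intracellular calcium was read kinetically on FDSS for 3 min.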

[12] = biological target: Muscarinic acetylcholine receptor M1 (Homo sapiens) (UniProt P11229); assay: Cholinergic receptor muscarinic 1 (CHRM1) small molecule agonists, cell-based qHTS assay (AID 1963589); note: nearly all actives have a fitted effect of over 35% in size
Outline: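 Kinetic fluorescence (1 s intervals) of calcium-sensitive dye in human M1 CHO cells after compound addition; cells pre-incubated 18 h at 37 C/5% CO2 and dye-loaded 1 h.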

[13] = cAMP Responsive Elements (CRE) small molecule agonists, cell-based qHTS assay (AID 1963590)
Outline: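 Test agents in DMSO were incubated 3 h at 37 C/5% CO2 with CRE-bla HEK 293T cells seeded 18 h earlier; LiveBLAzer B/G FRET substrate was added and read after 2 h at room temperature.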

[14] = cAMP Responsive Elements (CRE) small molecule antagonists, cell-based qHTS assay (AID 1963591; active = well fitted inhibition curve with a large enough effect in the signal ratio in the repeat runs, not every such curve was filed as active; the % refers to the signal ratio)
Outline: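 Reporter line CRE-bla HEK 293T in dialyzed-FBS DMEM; cells preincubated 18 h, treated 3 h with compound plus NKH477 (0.25 uM final); LiveBLAzer FRET, 2 h RT.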

[15] = biological target: Beta-2 adrenergic receptor (Homo sapiens) (UniProt P07550); assay: Adrenergic beta2 receptor (ADRB2) small molecule antagonists, cell-based qHTS assay (AID 1963592); note: series mostly up to about 92 µM; nearly all actives have a fitted effect of over 50% in size
Beta-2 adrenergic receptor (Homo sapiens), sequence (P07550 whole entry, looked up): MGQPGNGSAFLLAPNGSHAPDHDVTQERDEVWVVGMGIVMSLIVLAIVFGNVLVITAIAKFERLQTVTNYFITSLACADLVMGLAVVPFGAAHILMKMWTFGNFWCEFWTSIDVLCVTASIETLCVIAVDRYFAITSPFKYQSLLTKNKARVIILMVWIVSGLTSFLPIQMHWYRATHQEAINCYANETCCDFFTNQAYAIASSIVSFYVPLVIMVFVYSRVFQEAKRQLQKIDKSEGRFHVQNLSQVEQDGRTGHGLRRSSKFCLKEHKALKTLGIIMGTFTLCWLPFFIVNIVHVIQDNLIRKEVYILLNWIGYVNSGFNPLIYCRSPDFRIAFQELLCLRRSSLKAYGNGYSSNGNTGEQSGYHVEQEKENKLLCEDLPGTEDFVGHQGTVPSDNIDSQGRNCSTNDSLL
Outline: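 Assay format: CHO-ADRB2 cells, 18-20hr seeding at 37C/5% CO2, then compound plus 1nM isoproterenol agonist mix for 0.5hr RT. Homogeneous time-resolved fluorescence cAMP detection after 1hr, expressed as 665/615 nm ratio.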

[16] = biological target: D(2) dopamine receptor (Homo sapiens) (UniProt P14416); assay: Dopamine D2 receptor (DRD2) small molecule agonists, cell-based qHTS assay (AID 1963594); note: nearly all actives have a fitted effect of over 35% in size
D(2) dopamine receptor (Homo sapiens), sequence (P14416 whole entry, looked up): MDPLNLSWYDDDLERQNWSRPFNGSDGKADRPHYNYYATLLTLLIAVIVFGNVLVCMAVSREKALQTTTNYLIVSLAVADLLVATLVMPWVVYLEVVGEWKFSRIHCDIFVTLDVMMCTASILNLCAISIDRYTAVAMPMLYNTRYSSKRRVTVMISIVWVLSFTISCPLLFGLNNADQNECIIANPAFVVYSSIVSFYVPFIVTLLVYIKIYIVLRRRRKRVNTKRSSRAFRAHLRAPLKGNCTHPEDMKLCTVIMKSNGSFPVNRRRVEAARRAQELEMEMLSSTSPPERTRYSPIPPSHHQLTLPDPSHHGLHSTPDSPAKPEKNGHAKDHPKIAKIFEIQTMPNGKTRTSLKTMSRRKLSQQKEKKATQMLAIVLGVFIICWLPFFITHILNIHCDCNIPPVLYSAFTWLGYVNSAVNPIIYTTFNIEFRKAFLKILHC
Outline: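 HEK293 cells stably expressing human DRD2, pre-treated with PDE inhibitor Ro20-1724 (0.1 mM final) and compound 10 min at room temperature, then stimulated with NKH477 (200nM […]) for 30 min. cAMP read by HTRF (665/620 nm).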

[17] = biological target: D(2) dopamine receptor (Homo sapiens) (UniProt P14416); assay: Dopamine D2 receptor (DRD2) small molecule antagonists, cell-based qHTS assay (AID 1963595; active = well fitted inhibition curve with a large enough effect in the signal ratio in the repeat runs, with a control signal flat; the % refers to the signal ratio)
Outline: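 Antagonist mode in DRD2-HEK293 cells: after compound addition with 0.1 mM Ro20-1724, cells received quinpirole (12 nM) and NKH477 (200 nM) for 30 min at room temperature; HTRF cAMP read after 1 h detection.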

[18] = biological target: Beta-2 adrenergic receptor (Homo sapiens) (UniProt P07550); assay: Adrenergic beta2 receptor (ADRB2) small molecule agonists, cell-based qHTS assay (AID 1963593);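 note: CHO cells stably overexpressing human ADRB2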
Outline: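 CHO cells stably over-expressing ADRB2 were plated overnight at 37C, then dosed with compounds plus a stimulation mix containing 100uM IBMX and 25uM Ro-20-1724 for 0.5hr at room temperature. cAMP was measured by HTRF competition, 1hr.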

SMILES | Potency [1] | Potency [2] | Potency [3] | Potency [4] | Potency [5] | Potency [6] | Potency [7] | Potency [8] | Potency [9] | Potency [10] | Potency [11] | Potency [12] | Potency [13] | Potency [14] | Potency [15] | Potency [16] | Potency [17] | Potency [18]
CCC(C)Nc1c([N+](=O)[O-])cc(C(C)(C)C)cc1[N+](=O)[O-] (centres undefined) | inactive | 54.5 µM (active) | inactive | inactive | inactive | inactive | inactive | inactive | inactive | inactive | inactive | inactive | inactive | inactive | inactive | inactive | inactive | –
CCC1(CC)C(=O)N=C(O)NC1=O | inactive | inactive | inactive | inactive | inactive | inactive | inactive | inactive | inactive | inactive | inactive | inactive | inactive | inactive | – | inactive | inactive | inactive
O=C1OC(=O)C2C1C1(Cl)C(Cl)=C(Cl)C2(Cl)C1(Cl)Cl (centres undefined) | inactive | inactive | inactive | inactive | inactive | inactive | inactive | inactive | inactive | inactive | inactive | inactive | inactive | inactive | inactive | inactive | inactive | –
[O-][Cl+3]([O-])([O-])O | inactive | inactive | inactive | inactive | inactive | inactive | inactive | inactive | inactive | inactive | inactive | inactive | inactive | inactive | inactive | – | inactive | inactive
CNC(=O)N(C)c1nc2ccccc2s1 | inactive | inactive | inactive | inactive | inactive | inactive | inactive | inactive | inactive | inactive | inactive | inactive | inactive | inactive | inactive | inactive | inactive | inactive
Fc1cccc(Cl)c1CCl | inactive | inactive | inactive | inactive | inactive | inactive | inactive | inactive | inactive | inactive | inactive | inactive | inactive | inactive | – | – | inactive | –
CCOC(=O)Cc1ccccc1 | inactive | inactive | inactive | inactive | inactive | inactive | inactive | inactive | inactive | inactive | inactive | inactive | inactive | inactive | – | – | inactive | –
O=c1[nH]c2ccccc2o1 | inactive | inactive | inactive | inactive | inactive | inactive | inactive | inactive | inactive | inactive | inactive | inactive | inactive | inactive | inactive | inactive | inactive | –
Clc1cccc2ccccc12 | inactive | inactive | inactive | inactive | inactive | inactive | inactive | inactive | inactive | inactive | inactive | inactive | inactive | inactive | inactive | inactive | inactive | –
CCOP(=O)(SC(C)CC)N1CCSC1=O (centres undefined) | inactive | inactive | inactive | inactive | inactive | inactive | inactive | inactive | inactive | inactive | inactive | inactive | inactive | inactive | inactive | inactive | inactive | –
Cc1cnc2c(C(=O)O)c(Cl)ccc2c1 | inactive | inactive | inactive | inactive | inactive | inactive | inactive | inactive | inactive | inactive | inactive | inactive | inactive | inactive | inactive | inactive | inactive | inactive
CCC#N | inactive | inactive | inactive | inactive | inactive | inactive | inactive | inactive | inactive | inactive | inactive | inactive | inactive | inactive | – | inactive | inactive | inactive
CCn1cc[n+](C)c1 (tested in a mixture with another compound) | inactive | inactive | inactive | inactive | inactive | inactive | inactive | inactive | inactive | inactive | inactive | inactive | inactive | inactive | inactive | – | inactive | –
Brc1cccc(-c2ccccc2)c1 | inactive | inactive | inactive | inactive | inactive | inactive | inactive | inactive | inactive | inactive | inactive | inactive | inactive | inactive | inactive | – | inactive | inactive
CC(C)CC#N | inactive | inactive | inactive | inactive | inactive | inactive | inactive | inactive | inactive | inactive | inactive | inactive | inactive | inactive | inactive | – | inactive | –
Cc1nc(N(C)C)nc(OC(=O)N(C)C)c1C | inactive | inactive | inactive | inactive | inactive | inactive | inactive | inactive | inactive | inactive | inactive | inactive | inactive | inactive | inactive | inactive | inactive | inactive
